Source: PubChem BioAssay
Inconclusive results are not listed. Calls of active or inactive are those of the source. Unless noted, the limit is not given here; nearly all actives have AC50 up to about 30 µM.

Experiment: viability loss in pontine glioma line – cell-based, JHH-DIPG-1, MIPE4.0, CellTiter-Glo, qHTS, dose response (AID 1347062; cut-off not given, nearly all actives have AC50 up to about 27 µM;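 as to AC50: cells exposed to compound for two days before readout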)
Details: JHH-DIPG-1 viability, CellTiter-Glo ATP luminescence
With `C[C@]1(c2nc3c(C(N)=O)cccc3[nH]2)CCCN1` the outcome was “inactive”. With `NC(=O)N1CCC(CC(=O)N2CCC([C@H]3c4ncc(Br)cc4CCc4cc(Cl)cc(Br)c43)CC2)CC1` the AC50 was 23.5 µM (active). In the case of `O=C1NCCc2[nH]c(-c3ccncc3)cc21`, the AC50 is reported as 3.32 µM (active). In the case of `CNC(=O)c1ccc(N2C(=S)N(c3ccc(C#N)c(C(F)(F)F)c3)C(=O)C2(C)C)cc1F`, the outcome is reported as “inactive”. With `Cn1cncc1[C@@](N)(c1ccc(Cl)cc1)c1ccc2c(c1)c(-c1cccc(Cl)c1)cc(=O)n2C` the AC50 was 23.5 µM (active). In the case of `O=C(O)c1ccc2c(c1)nc(Nc1cccc(Cl)c1)c1ccncc12`, the AC50 is reported as 16.6 µM (active). In the case of `COc1cc2c(NC3CCN(C(C)C)CC3)nc(C3CCCCC3)nc2cc1OCCCN1CCCC1`, the AC50 is reported as 8.33 µM (active). With `CCN1CCC(n2cc(CNc3cc(Cl)c4ncc(C#N)c(Nc5ccc(F)c(Cl)c5)c4c3)nn2)CC1` the AC50 was 20.9 µM (active). For `CC(C)C[C@H](NC(=O)CNC(=O)c1cc(Cl)ccc1Cl)B(O)O`, the AC50 was 0.166 µM (active). In the case of `CCc1ccc(C(=O)Nc2cc(CN3CCN(C)CC3)cc(C(F)(F)F)c2)cc1C#Cc1cnc2ccnn2c1`, the AC50 is reported as 10.5 µM (active). In the case of `CC1(C)CCC(c2ccc(Cl)cc2)=C(CN2CCN(c3ccc(C(=O)NS(=O)(=O)c4ccc(N[C@H](CCN5CCOCC5)CSc5ccccc5)c(S(=O)(=O)C(F)(F)F)c4)cc3)CC2)C1`, the AC50 is reported as 18.7 µM (active). In the case of `C#Cc1cccc(Nc2ncnc3cc(OCCOC)c(OCCO)cc23)c1`, the AC50 is reported as 6.62 µM (active). With `CC(C)CC(=O)Nc1n[nH]c2c1CN(C(=O)C1CCN(C)CC1)C2(C)C` the AC50 was 1.05 µM (active). With `CCOC(CN1C(=O)[C@](CC(=O)Nc2ccc(C)cc2)(NC(=O)Nc2ccc(C)cc2)c2ccccc21)OCC` the outcome was “inactive”. For `CNC(=O)Nc1ccc(-c2nc(N3CC4CCC(C3)O4)c3cnn(C4CCC5(CC4)OCCO5)c3n2)cc1`, the AC50 was 1.87 µM (active). In the case of `C=CCn1c(=O)c2cnc(Nc3ccc(N4CCN(C)CC4)cc3)nc2n1-c1cccc(C(C)(C)O)n1`, the AC50 is reported as 0.418 µM (active). In the case of `CS[C@H]1SC[C@@H]2C(=O)N(C)[C@H](C(C)C)C(=O)OC[C@H](NC(=O)c3cnc4ccccc4n3)C(=O)N[C@H](C)C(=O)N(C)[C@H]1C(=O)N(C)[C@H](C(C)C)C(=O)OC[C@H](NC(=O)c1cnc3ccccc3n1)C(=O)N[C@H](C)C(=O)N2C`, the AC50 is reported as 0.00118 µM (active). With `CC(C)c1cnn2c(NCc3ccccc3)cc(N[C@@H](CO)[C@H](O)CO)nc12` the AC50 was 0.418 µM (active). For `O=C(O)[C@H](Cc1c[nH]c2ccccc12)N1C(=O)c2ccccc2C1=O`, the outcome was “inactive”. In the case of `COc1ccc(F)c(F)c1C(=O)c1cnc(NC2CCN(S(C)(=O)=O)CC2)nc1N`, the AC50 is reported as 2.64 µM (active). In the case of `C[C@H]1[C@H](OC(=O)CCC(=O)O)O[C@@H]2O[C@@]3(C)CC[C@H]4[C@H](C)CC[C@@H]1[C@@]24OO3`, the AC50 is reported as 14.8 µM (active). For `O=C1NC(=O)C(c2cnc3ccccn23)=C1c1cn2c3c(cccc13)CN(C(=O)N1CCOCC1)CC2`, the outcome was “inactive”. In the case of `Cc1ccc(S(=O)(=O)OCC(=O)Nc2ccc(C(=O)O)c(O)c2)cc1`, the outcome is reported as “inactive”. For `CC/C(=C(/c1ccc(O)cc1)c1ccc(OCCNC)cc1)c1ccccc1`, the AC50 was 23.5 µM (active). For `CC(=O)OCC(=O)[C@@]1(O)[C@H](C)C[C@H]2[C@@H]3C=C(C)C4=Cc5c(cnn5-c5ccccc5)C[C@]4(C)[C@H]3[C@@H](O)C[C@@]21C`, the AC50 was 9.35 µM (active). In the case of `O=C(NC1CCNCC1)c1[nH]ncc1NC(=O)c1c(Cl)cccc1Cl`, the AC50 is reported as 0.418 µM (active). For `CN(C)CCN1C(=O)c2cccc3cc(N)cc(c23)C1=O`, the AC50 was 23.5 µM (active). With `CC(C)C[C@H](NC(=O)CNC(=O)c1cc(Cl)ccc1Cl)B1OC(=O)CC(CC(=O)O)(C(=O)O)O1` (stereo partly drawn) the AC50 was 0.132 µM (active). For `NCC(=O)Nc1ccc(-n2nc(C(F)(F)F)cc2-c2ccc3c(ccc4ccccc43)c2)cc1`, the AC50 was 23.5 µM (active). For `CC(C)(C)c1cc(C(C)(C)C)c(NC(=O)c2c[nH]c3ccccc3c2=O)cc1O`, the outcome was “inactive”. For `CCCCCCCCCCCC(CC1OC(=O)C1CCCCCC)OC(=O)C(CC(C)C)NC=O` (stereo not drawn), the outcome was “inactive”.

Experiment: viability loss in pontine glioma line – cell-based, SU-DIPG-IV, MIPE4.0, CellTiter-Glo, qHTS, dose response (AID 1347063);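 also: compound exposure lasted 48 hours before the viability readout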
Details: CellTiter-Glo ATP luminescence
For `CN(C)CCCN=c1c2ccccc2n(C)c2[nH]c(=O)n(C)c(=O)c12`, the AC50 was 14.8 µM (active). For `C[C@@H]1COC(Nc2ccc3ncnc(Nc4ccc(OCc5nccs5)c(Cl)c4)c3c2)=N1`, the AC50 was 16.6 µM (active). In the case of `Cc1ccc2nc(NCCN)c3ncc(C)n3c2c1`, the AC50 is reported as 20.9 µM (active). In the case of `CC(C)c1cnn2c(NCc3ccccc3)cc(NCCCCCCN)nc12`, the AC50 is reported as 18.7 µM (active). With `COC[C@H](NC(=O)c1cnc(C)s1)C(=O)N[C@@H](COC)C(=O)N[C@@H](Cc1ccccc1)C(=O)[C@@]1(C)CO1` the AC50 was 0.148 µM (active). In the case of `CCN(CC)CCCCNc1nc2cc(Cl)c(Cl)cc2nc1-c1ccc(-c2cccs2)s1`, the AC50 is reported as 7.43 µM (active). With `CCOC(=O)[C@H]1O[C@@H]1C(=O)N[C@@H](CC(C)C)C(=O)NCCC(C)C` the outcome was “inactive”. With `C[C@]1(c2nc3c(C(N)=O)cccc3[nH]2)CCCN1` the outcome was “inactive”. With `NC(=O)N1CCC(CC(=O)N2CCC([C@H]3c4ncc(Br)cc4CCc4cc(Cl)cc(Br)c43)CC2)CC1` the AC50 was 18.7 µM (active). In the case of `O=C1NCCc2[nH]c(-c3ccncc3)cc21`, the AC50 is reported as 2.64 µM (active). With `CNC(=O)c1ccc(N2C(=S)N(c3ccc(C#N)c(C(F)(F)F)c3)C(=O)C2(C)C)cc1F` the outcome was “inactive”. In the case of `Cn1cncc1[C@@](N)(c1ccc(Cl)cc1)c1ccc2c(c1)c(-c1cccc(Cl)c1)cc(=O)n2C`, the AC50 is reported as 8.33 µM (active). In the case of `O=C(O)c1ccc2c(c1)nc(Nc1cccc(Cl)c1)c1ccncc12`, the AC50 is reported as 7.43 µM (active). With `COc1cc2c(NC3CCN(C(C)C)CC3)nc(C3CCCCC3)nc2cc1OCCCN1CCCC1` the AC50 was 18.7 µM (active). For `CCN1CCC(n2cc(CNc3cc(Cl)c4ncc(C#N)c(Nc5ccc(F)c(Cl)c5)c4c3)nn2)CC1`, the AC50 was 18.7 µM (active). For `CC(C)C[C@H](NC(=O)CNC(=O)c1cc(Cl)ccc1Cl)B(O)O`, the AC50 was 0.118 µM (active). With `CCc1ccc(C(=O)Nc2cc(CN3CCN(C)CC3)cc(C(F)(F)F)c2)cc1C#Cc1cnc2ccnn2c1` the AC50 was 7.43 µM (active). In the case of `CC1(C)CCC(c2ccc(Cl)cc2)=C(CN2CCN(c3ccc(C(=O)NS(=O)(=O)c4ccc(N[C@H](CCN5CCOCC5)CSc5ccccc5)c(S(=O)(=O)C(F)(F)F)c4)cc3)CC2)C1`, the AC50 is reported as 2.09 µM (active). With `C#Cc1cccc(Nc2ncnc3cc(OCCOC)c(OCCO)cc23)c1` the AC50 was 2.96 µM (active). In the case of `CC(C)CC(=O)Nc1n[nH]c2c1CN(C(=O)C1CCN(C)CC1)C2(C)C`, the AC50 is reported as 2.35 µM (active). With `CCOC(CN1C(=O)[C@](CC(=O)Nc2ccc(C)cc2)(NC(=O)Nc2ccc(C)cc2)c2ccccc21)OCC` the AC50 was 14.8 µM (active). In the case of `CNC(=O)Nc1ccc(-c2nc(N3CC4CCC(C3)O4)c3cnn(C4CCC5(CC4)OCCO5)c3n2)cc1`, the AC50 is reported as 0.0264 µM (active). In the case of `C=CCn1c(=O)c2cnc(Nc3ccc(N4CCN(C)CC4)cc3)nc2n1-c1cccc(C(C)(C)O)n1`, the AC50 is reported as 11.8 µM (active). For `CS[C@H]1SC[C@@H]2C(=O)N(C)[C@H](C(C)C)C(=O)OC[C@H](NC(=O)c3cnc4ccccc4n3)C(=O)N[C@H](C)C(=O)N(C)[C@H]1C(=O)N(C)[C@H](C(C)C)C(=O)OC[C@H](NC(=O)c1cnc3ccccc3n1)C(=O)N[C@H](C)C(=O)N2C`, the AC50 was 0.00263 µM (active). With `CC(C)c1cnn2c(NCc3ccccc3)cc(N[C@@H](CO)[C@H](O)CO)nc12` the AC50 was 0.187 µM (active). In the case of `O=C(O)[C@H](Cc1c[nH]c2ccccc12)N1C(=O)c2ccccc2C1=O`, the outcome is reported as “inactive”. With `COc1ccc(F)c(F)c1C(=O)c1cnc(NC2CCN(S(C)(=O)=O)CC2)nc1N` the AC50 was 1.18 µM (active). For `C[C@H]1[C@H](OC(=O)CCC(=O)O)O[C@@H]2O[C@@]3(C)CC[C@H]4[C@H](C)CC[C@@H]1[C@@]24OO3`, the AC50 was 3.72 µM (active). With `O=C1NC(=O)C(c2cnc3ccccn23)=C1c1cn2c3c(cccc13)CN(C(=O)N1CCOCC1)CC2` the AC50 was 0.00833 µM (active). With `Cc1ccc(S(=O)(=O)OCC(=O)Nc2ccc(C(=O)O)c(O)c2)cc1` the outcome was “inactive”. With `CC(=O)OCC(=O)[C@@]1(O)[C@H](C)C[C@H]2[C@@H]3C=C(C)C4=Cc5c(cnn5-c5ccccc5)C[C@]4(C)[C@H]3[C@@H](O)C[C@@]21C` the AC50 was 5.26 µM (active). With `O=C(NC1CCNCC1)c1[nH]ncc1NC(=O)c1c(Cl)cccc1Cl` the AC50 was 0.935 µM (active). In the case of `CN(C)CCN1C(=O)c2cccc3cc(N)cc(c23)C1=O`, the AC50 is reported as 18.7 µM (active). In the case of `CC(C)C[C@H](NC(=O)CNC(=O)c1cc(Cl)ccc1Cl)B1OC(=O)CC(CC(=O)O)(C(=O)O)O1` (stereo partly drawn), the AC50 is reported as 0.0662 µM (active). In the case of `NCC(=O)Nc1ccc(-n2nc(C(F)(F)F)cc2-c2ccc3c(ccc4ccccc43)c2)cc1`, the AC50 is reported as 20.9 µM (active). With `CC(C)(C)c1cc(C(C)(C)C)c(NC(=O)c2c[nH]c3ccccc3c2=O)cc1O` the outcome was “inactive”. For `CCCCCCCCCCCC(CC1OC(=O)C1CCCCCC)OC(=O)C(CC(C)C)NC=O` (stereo not drawn), the outcome was “inactive”.
